Test results as given in PubChem BioAssay (NCATS).
A number with no mark means an inactive call. Records with an inconclusive call do not appear. Activity calls are given as the source filed them. Calls come from the whole dose curve; as a rule, active = well fitted curve in the direction sought with a large enough effect; inconclusive = small, poorly fitted or top-dose-only effect, or another doubt; inactive = no such curve, though single readings can be large; an effect the other way counts as inactive or inconclusive.

What follows are compounds tested against Cytochrome P450 3A4 (Homo sapiens) (UniProt P08684) (assay: qHTS Assay for Activators of Cytochrome P450 3A4 (AID 885; note: nearly all actives have a fitted effect of over 65% in size; note: potency is the fitted concentration of half-maximal effect)). Conditions: recombinant CYP3A4, Luciferin-PPXE luminescence, 60 min; series mostly up to 57.1 µM; activity change, positive = activation: at the top concentration.
Outline: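 Steps: enzyme/substrate mix dispensed; compound added, 10 min RT; NADPH regeneration solution added, 60 min RT; luciferin detection buffer stops reaction; 20 min later luminescence measured.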

Sequence of Cytochrome P450 3A4 (Homo sapiens) (P08684 whole entry, looked up): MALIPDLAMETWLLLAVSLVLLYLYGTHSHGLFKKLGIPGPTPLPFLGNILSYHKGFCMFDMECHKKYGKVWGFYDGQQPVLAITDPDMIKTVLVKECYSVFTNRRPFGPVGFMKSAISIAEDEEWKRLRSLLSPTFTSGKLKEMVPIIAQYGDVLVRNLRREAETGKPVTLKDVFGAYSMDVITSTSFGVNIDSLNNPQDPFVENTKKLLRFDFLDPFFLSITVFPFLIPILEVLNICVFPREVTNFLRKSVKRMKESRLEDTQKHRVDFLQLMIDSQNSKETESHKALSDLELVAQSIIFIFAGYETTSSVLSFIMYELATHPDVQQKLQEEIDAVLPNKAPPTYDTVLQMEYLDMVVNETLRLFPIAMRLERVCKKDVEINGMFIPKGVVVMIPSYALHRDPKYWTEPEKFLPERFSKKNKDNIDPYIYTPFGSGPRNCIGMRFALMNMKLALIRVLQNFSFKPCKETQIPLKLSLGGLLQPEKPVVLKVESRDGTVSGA

SMILES | activity change, positive = activation | Potency
CCN(CC)CCCC(C)n1c(-c2ccccc2)nc2c(N3CCOCC3)nc(C)nc21 (centres undefined) | -53.7% | –
CCCn1c(-c2ccc(F)cc2)nc2c(NCCCCN3CCCC3)nc(C)nc21 | -69.5% | –
CCCn1c(C)nc2c(NCCN3CCCC3)nc(C)nc21 | – | 15.8 µM (active)
CCCCNc1nc(C)nc2c1nc(-c1ccccc1)n2CCN(C)C | -48.8% | –
CCCn1c(-c2ccc(F)cc2)nc2c(NC(C)CCCN(CC)CC)nc(C)nc21 (centres undefined) | -67.9% | –
COCCN(CCOC)c1nc(C)nc2c1nc(-c1ccccc1)n2CC1CCN(C)CC1 | -41.1% | –
CCN(CC)CCCCn1c(-c2ccccc2)nc2c(NCc3ccccc3)nc(C)nc21 | -63.1% | –
CCCn1c(C)nc2c(NC3CCCCC3)nc(C)nc21 | -56.4% | –
CCCn1c(C)nc2c(NC(C)CCCN(CC)CC)nc(C)nc21 (centres undefined) | -30.3% | –

What follows are compounds tested against Calcium and integrin-binding protein 1 (Homo sapiens) (UniProt Q99828) (assay: Primary qHTS for Identification of Calcium Integrin Binding Protein 1 (CIB1) Competitor (AID 1508620;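 note: GST tagged CIB1 binding a fluorescein labelled alphaIIb integrin peptide tracer; top concentration of the series differs between compounds; % is set by controls: 0 for no effect and ±100 for the full control effect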)). Conditions: CIB1-GST / FITC-alphaIIb peptide fluorescence polarization; series mostly up to 114 µM; activity change, negative = inhibition: at the top concentration.
Outline: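 Fluorescence polarization competition: CIB1-GST (1 uM final) preincubated with compound 15 min at room temperature, then FITC-labeled alphaIIb peptide (100 nM final) added for another 15 min. Polarization read at Ex 480/Em 540.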

Sequence of Calcium and integrin-binding protein 1 (Homo sapiens) (Q99828 whole entry, looked up): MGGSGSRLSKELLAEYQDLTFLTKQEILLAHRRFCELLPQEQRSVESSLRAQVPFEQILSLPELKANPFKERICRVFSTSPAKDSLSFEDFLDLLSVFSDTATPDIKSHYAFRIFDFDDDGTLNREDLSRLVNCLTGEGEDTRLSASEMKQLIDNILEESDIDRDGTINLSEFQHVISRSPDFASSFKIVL

SMILES | activity change, negative = inhibition
CCCn1c(-c2ccc(F)cc2)nc2c(NCCCN3CCCCC3C)nc(C)nc21 (centres undefined) | 6.04%
CCCn1c(C)nc2c(NCc3ccccc3)nc(C)nc21 | 0.503%
Cc1nc(N2CCOCC2)c2nc(-c3ccccc3)n(CCN3CCCC3)c2n1 | -4.22%
CCN(CC)CCCn1c(-c2ccccc2)nc2c(NCc3ccccc3)nc(C)nc21 | 2.74%
CCN(CC)CCCC(C)n1c(-c2ccccc2)nc2c(NCCOC)nc(C)nc21 (centres undefined) | -1.96%
CCCCNc1nc(C)nc2c1nc(-c1ccccc1)n2CC1CCN(C)CC1 | -1.08%
CCCn1c(-c2ccc(F)cc2)nc2c(NCCN3CCCCC3)nc(C)nc21 | 0.0317%
CCCn1c(-c2ccc(F)cc2)nc2c(NCCCCN(C)C)nc(C)nc21 | -4.29%
CCCCNc1nc(C)nc2c1nc(-c1ccccc1)n2CCCCN(CC)CC | -3.68%
Cc1nc(NCc2ccccc2)c2nc(-c3ccccc3)n(CCN3CCCCC3)c2n1 | 6.66%
CCN(CC)CCCCn1c(-c2ccccc2)nc2c(N3CCOCC3)nc(C)nc21 | 4.47%
Cc1nc(N2CCOCC2)c2nc(-c3ccccc3)n(C(C)CN(C)C)c2n1 (centres undefined) | 0.881%
CCCn1c(C)nc2c(NCCCCN(CC)CC)nc(C)nc21 | 4.49%
CCCCNc1nc(C)nc2c1nc(-c1ccccc1)n2CCCN(C)C | -4.01%
Cc1nc(N2CCOCC2)c2nc(-c3ccccc3)n(CC(C)(C)CN(C)C)c2n1 | -3.03%
CCCCNc1nc(C)nc2c1nc(-c1ccccc1)n2C1CCN(Cc2ccccc2)C1 (centres undefined) | 3.29%
CCCn1c(C)nc2c(NC3CCN(Cc4ccccc4)C3)nc(C)nc21 (centres undefined) | 1.8%
CCN(CC)CCCC(C)n1c(-c2ccccc2)nc2c(NCc3ccccc3)nc(C)nc21 (centres undefined) | -5.56%
CCN(CC)CCCC(C)n1c(-c2ccccc2)nc2c(NC3CCCCC3)nc(C)nc21 (centres undefined) | 0.219%
CCCn1c(-c2ccc(F)cc2)nc2c(NCCCCN(CC)CC)nc(C)nc21 | -3.2%

SMILES | activity change, negative = inhibition
CCCn1c(-c2ccc(F)cc2)nc2c(NC(C)CN(C)C)nc(C)nc21 (centres undefined) | 4.3%
CCN(CC)CCCn1c(-c2ccccc2)nc2c(N(CCOC)CCOC)nc(C)nc21 | -2.8%
Cc1nc(NC2CCCCC2)c2nc(-c3ccccc3)n(CCN(C)C)c2n1 | 0.0623%
CCN(CC)CCn1c(-c2ccccc2)nc2c(NC3CCCCC3)nc(C)nc21 | -0.976%
CCCn1c(-c2ccc(F)cc2)nc2c(NCC3CCCN3CC)nc(C)nc21 (centres undefined) | 0.648%
COCCNc1nc(C)nc2c1nc(-c1ccccc1)n2C1CCN(Cc2ccccc2)C1 (centres undefined) | -0.452%
CCN(CC)CCn1c(-c2ccccc2)nc2c(NCCOC)nc(C)nc21 | -2.96%
Cc1nc(NCc2ccccc2)c2nc(-c3ccccc3)n(CC(C)(C)CN(C)C)c2n1 | -0.157%
Cc1nc(Nc2ccccc2)c2nc(-c3ccccc3)n(CCCN3CCCCC3C)c2n1 (centres undefined) | -1.66%
CCCn1c(-c2ccc(F)cc2)nc2c(N3CCN(Cc4nc(OC)cc(OC)n4)CC3)nc(C)nc21 | -5.77%
CCCn1c(C)nc2c(N3CCOCC3)nc(C)nc21 | 3.23%
CCN(CC)CCCC(C)n1c(-c2ccccc2)nc2c(N3CCOCC3)nc(C)nc21 (centres undefined) | 1.04%
CCCn1c(-c2ccc(F)cc2)nc2c(NCCCCN3CCCC3)nc(C)nc21 | -8.11%
CCCn1c(C)nc2c(NCCN3CCCC3)nc(C)nc21 | 0.97%
CCCCNc1nc(C)nc2c1nc(-c1ccccc1)n2CCN(C)C | 6.27%
CCCn1c(-c2ccc(F)cc2)nc2c(NC(C)CCCN(CC)CC)nc(C)nc21 (centres undefined) | -0.526%
COCCN(CCOC)c1nc(C)nc2c1nc(-c1ccccc1)n2CC1CCN(C)CC1 | 2.25%
CCN(CC)CCCCn1c(-c2ccccc2)nc2c(NCc3ccccc3)nc(C)nc21 | 3.44%
CCCn1c(C)nc2c(NC3CCCCC3)nc(C)nc21 | -1.64%
CCCn1c(C)nc2c(NC(C)CCCN(CC)CC)nc(C)nc21 (centres undefined) | -3.47%
